Most compounds without a hit are left out; they make up all but 12% or so of the library.
JMJD2A Tudor inh – blocks the human JMJD2A Tudor domain. O75164. AlphaScreen JMJD2A-Tudor / H3K4me3 peptide binding. Potency, µM (highest dose often 114 µM), inactives show top-dose activity change, negative = inhibition, hits mostly inhibitors. 4.4% of 390,000 active. AID 504339; note: % is set by controls: 0 for no effect and ±100 for the full control effect; nearly all actives have a fitted effect of over 50% in size
BAZ2B inh – inhibitors of human BAZ2B bromodomain; Q9UIF8; AlphaScreen BAZ2B-H3K14Ac peptide displacement; Potency, µM (doses to about 114 µM), for the others: at the top dose activity change, negative = inhibition, most hits filed as inhibitors; 4.4% of 360,000 active; AID 504333; note: % is set by controls: 0 for no effect and ±100 for the full control effect; nearly all actives have a fitted effect of over 60% in size
Target sequence (Q9UIF8 whole entry, looked up): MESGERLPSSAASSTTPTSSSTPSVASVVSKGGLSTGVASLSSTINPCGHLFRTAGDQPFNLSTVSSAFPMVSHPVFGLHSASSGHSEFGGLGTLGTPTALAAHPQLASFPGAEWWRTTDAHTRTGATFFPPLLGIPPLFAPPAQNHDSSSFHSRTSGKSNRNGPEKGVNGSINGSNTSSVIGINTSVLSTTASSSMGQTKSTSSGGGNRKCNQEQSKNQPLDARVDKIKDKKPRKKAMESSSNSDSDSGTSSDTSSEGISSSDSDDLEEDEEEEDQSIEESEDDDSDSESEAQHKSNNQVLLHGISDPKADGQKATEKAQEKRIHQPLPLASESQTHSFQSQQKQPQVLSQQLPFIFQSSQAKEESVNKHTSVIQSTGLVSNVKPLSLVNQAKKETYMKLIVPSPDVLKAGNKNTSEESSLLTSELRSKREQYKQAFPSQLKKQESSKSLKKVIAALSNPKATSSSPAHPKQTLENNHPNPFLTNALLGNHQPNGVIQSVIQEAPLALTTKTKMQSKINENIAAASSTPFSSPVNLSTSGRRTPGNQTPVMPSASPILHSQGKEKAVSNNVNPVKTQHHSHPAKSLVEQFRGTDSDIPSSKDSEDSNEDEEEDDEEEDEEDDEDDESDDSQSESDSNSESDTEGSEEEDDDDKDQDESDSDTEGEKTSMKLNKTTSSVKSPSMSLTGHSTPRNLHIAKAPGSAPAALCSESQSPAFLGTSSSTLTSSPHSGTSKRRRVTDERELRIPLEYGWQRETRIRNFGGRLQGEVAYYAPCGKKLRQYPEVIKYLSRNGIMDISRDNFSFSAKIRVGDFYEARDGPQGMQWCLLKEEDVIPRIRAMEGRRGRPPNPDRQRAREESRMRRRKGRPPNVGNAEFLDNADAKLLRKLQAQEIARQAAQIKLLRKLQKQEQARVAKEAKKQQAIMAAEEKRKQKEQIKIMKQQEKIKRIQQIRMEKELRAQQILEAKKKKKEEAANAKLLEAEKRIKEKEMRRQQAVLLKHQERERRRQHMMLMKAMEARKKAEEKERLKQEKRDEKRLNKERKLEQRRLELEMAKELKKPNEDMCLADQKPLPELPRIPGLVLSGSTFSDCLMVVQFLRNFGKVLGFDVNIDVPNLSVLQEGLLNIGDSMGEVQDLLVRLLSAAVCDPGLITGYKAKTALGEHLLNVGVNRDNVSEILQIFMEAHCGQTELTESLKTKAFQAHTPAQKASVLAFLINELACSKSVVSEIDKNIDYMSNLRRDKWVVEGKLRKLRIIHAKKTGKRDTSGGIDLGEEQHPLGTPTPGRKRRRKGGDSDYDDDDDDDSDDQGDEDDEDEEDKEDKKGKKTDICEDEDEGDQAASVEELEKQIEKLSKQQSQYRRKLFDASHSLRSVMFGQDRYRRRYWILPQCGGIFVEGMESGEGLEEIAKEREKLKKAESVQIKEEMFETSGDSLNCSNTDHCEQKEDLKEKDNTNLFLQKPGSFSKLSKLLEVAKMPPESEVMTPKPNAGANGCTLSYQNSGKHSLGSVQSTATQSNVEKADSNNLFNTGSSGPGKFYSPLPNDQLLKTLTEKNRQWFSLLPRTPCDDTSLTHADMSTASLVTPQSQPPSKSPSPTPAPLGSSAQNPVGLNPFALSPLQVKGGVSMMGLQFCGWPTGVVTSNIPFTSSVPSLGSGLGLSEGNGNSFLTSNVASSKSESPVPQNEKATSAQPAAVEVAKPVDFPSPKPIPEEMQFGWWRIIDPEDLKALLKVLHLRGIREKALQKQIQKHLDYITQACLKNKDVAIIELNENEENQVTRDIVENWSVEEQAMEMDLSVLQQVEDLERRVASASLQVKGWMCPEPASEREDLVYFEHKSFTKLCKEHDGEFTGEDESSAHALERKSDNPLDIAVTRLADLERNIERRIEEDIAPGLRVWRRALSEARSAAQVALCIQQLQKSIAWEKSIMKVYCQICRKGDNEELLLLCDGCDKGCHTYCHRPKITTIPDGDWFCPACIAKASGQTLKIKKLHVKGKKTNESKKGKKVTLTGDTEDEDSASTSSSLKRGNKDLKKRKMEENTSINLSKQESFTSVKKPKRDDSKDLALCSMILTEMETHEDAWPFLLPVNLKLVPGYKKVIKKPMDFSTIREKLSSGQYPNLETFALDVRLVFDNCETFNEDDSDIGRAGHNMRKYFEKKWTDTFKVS
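Protein-peptide AlphaScreen: BAZ2B 50 nM, b-H3K14Ac 50 nM, 1x PBS pH 7.4 + 0.01% Tween-20. Preincubation 30 min RT; cpd 30 min RT (top 110 uM); beads 20 min RT, light-protected.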
HP1b binding inh – blocks HP1-beta chromodomain binding to methylated histone tails; P83916; AlphaScreen HP1-beta / biotin-H3K9me3 peptide binding; Potency, µM (series often up to 114 µM), without a hit: top-dose activity change, negative = inhibition, most hits filed as inhibitors; 0.56% of 390,000 active; AID 540317; note: nearly all actives have a fitted effect of over 70% in size
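Compound inhibition of the preformed complex between 50 nM HP1-beta and 50 nM biotinylated H3K9me3 peptide was read by AlphaScreen. Buffer was PBS pH 7.4 with 0.01% Tween-20. Incubations ran 30 min at room temperature, with 10 ug/mL donor/acceptor beads.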
G9a block – inhibitors of human histone lysine methyltransferase G9a; 8.8% of 350,000 active; AID 504332; G9a H3K9 monomethylation, AlphaScreen, 2 h; Q96KQ7; Potency, µM (titrated, usually from 102 µM), without a hit: at the top dose activity, negative = inhibition, actives largely listed as inhibitors; note: % is set by controls: 0 for no effect and ±100 for the full control effect; nearly all actives have a fitted effect of over 75% in size
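AlphaScreen read-out: biotin-H3K9 peptide (500 nM) methylation by 20 nM enzyme with 20 uM SAM, 2 h at room temperature after 15 min compound preincubation; anti-monomethyl H3K9 antibody plus donor/acceptor beads, 10 min dark.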
Sfp inh – Sfp phosphopantetheinyl transferase inhibition; Q9F4F7; Biochemical Sfp PPTase activity, qHTS; Potency, µM, inactives show largest response in the series, negative = inhibition, most hits filed as inhibitors; 3.5% of 310,000 active; AID 1490;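 note: the enzyme is Sfp with the accession as filed and its product quenches rhodamine fluorescence; 0% = enzyme reaction without inhibitor and -100% = no enzyme wells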
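Compounds were incubated with enzyme (final 15 nM) for 15 min at room temperature before substrate addition started the reaction. Fluorescence at 525 nm excitation, 598 nm emission was recorded immediately and after 30 minutes.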
* marks the source's active call; other numbers are inactive results; ? = inconclusive; nt = no result shown; [ ] = dose if it differs, or a comment. Calls come from the whole dose curve; as a rule, active = well fitted curve in the direction sought with a large enough effect; inconclusive = small, poorly fitted or top-dose-only effect, or another doubt; inactive = no such curve, though single readings can be large; an effect the other way counts as inactive or inconclusive. Potency is the fitted concentration of half-maximal effect.

SMILES	JMJD2A Tudor inh	BAZ2B inh	HP1b binding inh	G9a block	Sfp inh
COc1cccc(-c2cc(C(=O)Nc3ccc([N+](=O)[O-])cn3)c3ccccc3n2)c1	-19%	?	6%	7.9µM*	-5%
CC(N)=O	nt	nt	nt	0.79µM*	nt
CN(Cc1cc(=O)n2ccsc2n1)c1ccccc1	-7%	1%	40%	0%[59 µM]	?
O=C1C(NS(=O)(=O)c2cccs2)=C(N2CCN(c3ccccc3)CC2)C(=O)c2ccccc21	28µM*	5.6µM*	?	3.2µM*	0%
COc1cc(C(=O)Oc2ccc(Br)cc2C(=S)N2CCOCC2)cc(OC)c1OC	-36%	-30%	?	10µM*	32µM*
COC(CNC(=O)c1ccc(N2CCc3ccccc32)c([N+](=O)[O-])c1)OC	?	40µM*	?	45µM*	?
O=C(N/N=C/C=C/c1ccco1)c1ccccc1Cl	-20%	-31%	-18%	?	40µM*
COc1ccc(/C=N/NC(=O)Cn2nnc3ccccc32)cc1OC	-14%	-25%	15%	28%[59 µM]	5%
FC(F)(F)c1ccccc1N/N=C/c1cccnc1	-21%	-2%	9%	?	13%
O=C(CSC1=NS(=O)(=O)c2ccccc21)Nc1ccccc1	-15%	?	31%	7.9µM*	13µM*
O=C(Cc1nn[nH]n1)NCc1ccccc1Cl	-7%	50µM*	30%	-6%[12.7 µM]	10%
CCn1cc(C(=O)N2CCN(c3cccc(Cl)c3)CC2)c(=O)c2cc(S(=O)(=O)N3CCOCC3)ccc21	-27%	nt	5%	-1%[59 µM]	nt
COc1cc(C(=O)Nc2ccn(C)n2)ccc1OC(F)F	-6%	-8%	39%	4%[2.33 µM]	nt
Cc1ccc(C(NC(=O)N2CC(C)OC(C)C2)C(Cl)Cl)cc1F (configuration not stated)	-8%	34%	43%	79µM*	7%
COc1ccc(NC(=O)CSc2nc(-c3ccccc3)cc(-c3cc(OC)c(OC)c(OC)c3)c2C#N)c(OC)c1	-26%	-9%	12%	?	nt
O=C(c1ccccc1Br)N(Cc1ccco1)Cc1ccco1	-32%	?	5%	-34%[59 µM]	nt
Cc1cc(Cl)ccc1NC(=O)CN1C(=O)NC2(CCCC2)C1=O	-6%	-17%	-9%	15%	12%
O=C(N/N=C/c1cccs1)/C(=C/c1ccccc1)NC(=O)c1ccccc1	-10%	2%	31%	15%[59 µM]	5%
Cc1ccc(-n2c(=O)c3ccc(C(=O)NCc4ccco4)cc3n(Cc3ccccc3Cl)c2=O)cc1	-10%	nt	25%	1.6µM*	nt
COc1cccc(N2C(=O)c3ccccc3C2=O)c1	4%	nt	nt	nt	nt
O=C1CCC2(CC1)NC(=O)N(c1ccccc1)N2	-6%[11.4 µM]	-11%	37%	7.1µM*	10%
CC1=C(C(=O)OC(C)C)C(c2cccs2)N2C(=O)CCSC2=N1 (configuration not stated)	-23%	-19%	4%	1%[59 µM]	8%
CCOC(=O)c1cccc(NC(=O)c2cc(S(=O)(=O)N3CCCC3)cn2C)c1	-11%	1%	7%	1%[59 µM]	nt
CCc1sc(NC(=O)COC)nc1-c1ccccc1	-10%	3%	-22%	35µM*	-6%
Cc1ccc(C(=O)COC(=O)c2cc(-c3ccc(Cl)cc3)nc3ccccc23)cc1	12%	16%	56%	25%[59 µM]	nt
SMILES	JMJD2A Tudor inh	BAZ2B inh	HP1b binding inh	G9a block	Sfp inh
S=c1[nH]ncn1/N=C/c1ccc(N2CCOCC2)cc1	2.8µM*	-2%	35%	1.8µM*	?
COc1cc(C=NO)nc(-c2ccccn2)c1	14µM*	nt	40%	nt	nt
CCN(CC)S(=O)(=O)c1ccc(NC(=O)Cc2cccs2)cc1	-23%[11.4 µM]	71µM*	?	-7%[59 µM]	4%
CC(Oc1cccc(Cl)c1)C(=O)Nc1ccccc1N1CCCC1 (configuration not stated)	?	-7%	-4%	50µM*	nt
Cc1ccc(/C([O-])=C(/C(=S)NCc2ccco2)[n+]2ccccc2)cc1	nt	-33%	nt	2.5µM*	?
Cn1cc(C(=O)O)c(=O)c2cc(S(=O)(=O)N3CCCCC3)ccc21	89µM*	-2%	2%	?	nt
CCOc1ccc(Nc2cc(C)c3ccccc3n2)cc1	?	-31%	6%	?	-1%
Cc1sc(N)nc1-c1c(C)n(C)c2ccccc12	-31%	?	2%	45µM*	-5%
COC(=O)CSc1nc2sc3c(c2c(=O)n1-c1ccc(OC)cc1)CCN(C)C3	-25%	-7%	-6%	12%	-2%
CCCCn1c(N)c(N(CCC(C)C)C(=O)CCN2C(=O)C3CC=CCC3C2=O)c(=O)[nH]c1=O (configuration not stated)	-4%	0%	14%	7%[0.501 µM]	nt
O=C(O)c1ccc(-n2nncc2-c2ccco2)cc1	7%	7%	43%	-1%	0%
COc1ccccc1CN1CCSCC1	6.3µM*	50µM*	71µM*	?	-9%
Cc1ccc(S(=O)(=O)N2CCN(C(=O)CSc3nc4ccccc4c(=O)[nH]3)CC2)cc1	-6%	-37%	14%	-28%[12.7 µM]	9%
Cc1cc(C)c2nc(C)cc(N/N=C/c3ccc(O)cc3)c2c1	50µM*	40µM*	6%	?	?
CC(=O)c1cccc(N(C(=O)Cn2nnc3ccccc32)C(C(=O)NCc2ccccc2)c2ccc(F)cc2)c1 (configuration not stated)	-13%	6%	27%	4%[59 µM]	nt
CCc1cccc(NC(=O)CN2c3ccccc3S(=O)(=O)c3ccccc32)c1	-32%	?	7%	4%[59 µM]	nt
CC1=C(C(=O)Nc2ccccc2C)C(c2sccc2C)n2ncnc2N1 (configuration not stated)	-12%	-2%	14%[57 µM]	6%[59 µM]	nt
CSc1ccccc1NC(=O)CN(C)Cc1c(O)ccc2ccccc12	56µM*	?	-12%	2.2µM*	-6%
O=c1c2[nH]c3cc(Br)sc3c2cnn1Cc1ccccc1F	40µM*	nt	nt	nt	nt
Cc1ccc(/C=N\NC(=O)c2csnn2)cc1	-9%[11.4 µM]	8%	-11%	nt	10µM*
Cc1ccccc1C(=O)Oc1ccc(Cl)cc1C(=S)N1CCOCC1	-26%	-12%	1%	-5%	-1%
Cc1cccc(C(=O)NCC(=O)OCc2cc(=O)n3nc(C4CC4)sc3n2)c1	-4%	-17%	69%	17%[59 µM]	nt
Cc1ccc(C(=O)NNC(=S)NC(=O)COc2ccccc2)cc1	13µM*	11%	-24%	1.3µM*	56µM*
CCOc1ccc2nc(SCC(=O)N(CC(C)C)c3c(N)n(Cc4ccccc4)c(=O)[nH]c3=O)[nH]c2c1	-9%	-2%	16%	50µM*	nt
O=C(NCc1ccccc1)c1nn(-c2ccccc2)nc1CO	-14%	-23%	63%	20%[59 µM]	nt
N#C/C(=C/c1ccc(-c2ccc(C(=O)O)c(Cl)c2)o1)C(=O)NCC1CCCO1 (configuration not stated)	-6%	56µM*	-12%	?	1%
Cc1ccc(-c2csc(=Nc3ccccc3)n2Cc2ccc3c(c2)OCO3)cc1	56µM*	8.9µM*	?	11µM*	nt

Source: PubChem (National Center for Advancing Translational Sciences (NCATS))
